In PMC11006913 one finds binding signal data, which are given here for 5 sequences.

Residue numbers refer to the chain shown, from its start.

What all share (assay): PBM; 200 nM protein, PBS
What all share (details): dsDNA, one strand shown

Experiment [1] addresses HOXB4 (Homo sapiens, UniProt P17483 148-234).
Experiment [2] deals with HOXA4 (Homo sapiens, UniProt Q00056 201-287, W262R).
Experiment [3] has as its target HOXA2 (Homo sapiens, UniProt O43364 129-215, R185T).
Experiment [4] deals with HOXA4 (Homo sapiens, UniProt Q00056 201-287, R217L).
Experiment [5] deals with HOXB4 (Homo sapiens, UniProt P17483 148-234, V174I).
Experiment [6] concerns the target ALX1 (Homo sapiens, UniProt Q15699 118-204, L144V).
Experiment [7] addresses HOXA2 (Homo sapiens, UniProt O43364 129-215, R185K).
The target in experiment [8] is ALX1 (Homo sapiens, UniProt Q15699 118-204, L144R).
Experiment [9] addresses HOXA4 (Homo sapiens, UniProt Q00056 201-287).
Experiment [10] deals with VAX1 (Homo sapiens, UniProt Q5SQQ9 86-172).
Experiment [11] concerns the target VAX1 (Homo sapiens, UniProt Q5SQQ9 86-172, T142I).
The target in experiment [12] is HOXA2 (Homo sapiens, UniProt O43364 129-215, Y150S).
In experiment [13] the target is ALX1 (Homo sapiens, UniProt Q15699 118-204).
Experiment [14] addresses HOXA4 (Homo sapiens, UniProt Q00056 201-287, W262F).
The target in experiment [15] is HOXA2 (Homo sapiens, UniProt O43364 129-215).
Experiment [16] has as its target VAX1 (Homo sapiens, UniProt Q5SQQ9 86-172, K157R).
For experiment [17], the target named is HOXA7 (Homo sapiens, UniProt P31268 116-202).
Experiment [18] concerns the target T1, PAX4 (Homo sapiens, UniProt O43316 9-242, R200K).
T1 sequence: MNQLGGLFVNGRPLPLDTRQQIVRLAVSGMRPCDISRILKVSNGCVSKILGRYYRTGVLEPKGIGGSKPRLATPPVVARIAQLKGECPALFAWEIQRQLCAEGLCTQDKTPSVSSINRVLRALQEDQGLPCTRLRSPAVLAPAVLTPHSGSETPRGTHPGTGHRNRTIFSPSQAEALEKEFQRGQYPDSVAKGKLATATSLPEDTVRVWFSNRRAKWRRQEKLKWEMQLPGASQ

The target of experiment [19] is T2, PAX4 (Homo sapiens, UniProt O43316 9-242).
T2 sequence: T1 sequence with K192R

Experiment [20] addresses HOXB6 (Homo sapiens, UniProt P17509 132-218, K202E).
Experiment [21] deals with T3, PAX4 (Homo sapiens, UniProt O43316 9-242, R200Q).
T3 sequence: T1 sequence with K192Q

Experiment [22] has as its target T4, PAX4 (Homo sapiens, UniProt O43316 9-242, F177V).
T4 sequence: T1 sequence with F169V, K192R

Experiment [23] deals with T5, PAX4 (Homo sapiens, UniProt O43316 9-242, F177Y).
T5 sequence: T1 sequence with F169Y, K192R

In experiment [24] the target is T6, PAX4 (Homo sapiens, UniProt O43316 9-242, R227W).
T6 sequence: T1 sequence with K192R, R219W

Experiment [25] addresses HOXA7 (Homo sapiens, UniProt P31268 116-202, W177C).
In experiment [26] the target is HOXB6 (Homo sapiens, UniProt P17509 132-218).
For experiment [27], the target named is HOXC9 (Homo sapiens, UniProt P31274 178-260, K195R).
In another experiment the target is T7, NKX2-6 (Homo sapiens, UniProt A6NCS4 118-204, R150C).
T7 sequence: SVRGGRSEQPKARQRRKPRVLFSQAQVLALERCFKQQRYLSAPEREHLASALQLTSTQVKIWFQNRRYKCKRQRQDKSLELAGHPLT

The target in experiment [28] is HOXC9 (Homo sapiens, UniProt P31274 178-260).
The target in experiment [29] is HOXC9 (Homo sapiens, UniProt P31274 178-260, R193K).
The target in experiment [30] is HOXC9 (Homo sapiens, UniProt P31274 178-260, R222W).
The target in experiment [31] is MSX2 (Homo sapiens, UniProt P35548 130-214, R199I).
Experiment [32] addresses HOXD13 (Homo sapiens, UniProt P35453 263-343, T313R).
For experiment [33], the target named is HOXD13 (Homo sapiens, UniProt P35453 263-343).
Experiment [34] addresses MSX2 (Homo sapiens, UniProt P35548 130-214).
For experiment [35], the target named is HOXD13 (Homo sapiens, UniProt P35453 263-343, T313A).
Experiment [36] concerns the target MSX2 (Homo sapiens, UniProt P35548 130-214, F161Y).
Experiment [37] deals with ALX4 (Homo sapiens, UniProt Q9H161 200-286).
Experiment [38] deals with PRRX1 (Homo sapiens, UniProt P54821 80-166, F113S).
The target of experiment [39] is ALX4 (Homo sapiens, UniProt Q9H161 200-286, Q225E).
Experiment [40] concerns the target ALX3 (Homo sapiens, UniProt O95076 139-225, N203Q).
For experiment [41], the target named is ALX3 (Homo sapiens, UniProt O95076 139-225).
The target of another experiment is HESX1 (Homo sapiens, UniProt Q9UBX0 95-180, R109Q).
The target in experiment [42] is ALX3 (Homo sapiens, UniProt O95076 139-225, L168Q).
For experiment [43], the target named is ALX3 (Homo sapiens, UniProt O95076 139-225, L168V).
Experiment [44] addresses ALX3 (Homo sapiens, UniProt O95076 139-225, N203S).
Experiment [45] addresses PRRX1 (Homo sapiens, UniProt P54821 80-166).

ALX1 (Homo sapiens, UniProt Q15699 118-204, L144V), sequence (Q15699 118-204 L144V): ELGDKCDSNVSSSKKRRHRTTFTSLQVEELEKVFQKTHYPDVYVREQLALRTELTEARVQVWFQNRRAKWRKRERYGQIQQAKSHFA
HOXB4 (Homo sapiens, UniProt P17483 148-234, V174I), sequence (P17483 148-234 V174I): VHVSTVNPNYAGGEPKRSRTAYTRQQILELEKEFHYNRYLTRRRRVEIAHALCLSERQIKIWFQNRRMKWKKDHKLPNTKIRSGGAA
HOXB4 (Homo sapiens, UniProt P17483 148-234), sequence (P17483 148-234): as the sequence (P17483 148-234 V174I) above, with I27V counted along it
ALX1 (Homo sapiens, UniProt Q15699 118-204, L144R), sequence (Q15699 118-204 L144R): as the sequence (Q15699 118-204 L144V) above, with V27R counted along it
HOXB6 (Homo sapiens, UniProt P17509 132-218, K202E), sequence (P17509 132-218 K202E): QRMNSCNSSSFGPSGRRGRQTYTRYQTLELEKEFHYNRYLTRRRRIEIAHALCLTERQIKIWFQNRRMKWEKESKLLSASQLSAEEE
ALX1 (Homo sapiens, UniProt Q15699 118-204), sequence (Q15699 118-204): as the sequence (Q15699 118-204 L144V) above, with V27L counted along it
HOXB6 (Homo sapiens, UniProt P17509 132-218), sequence (P17509 132-218): as the sequence (P17509 132-218 K202E) above, with E71K counted along it
HOXA4 (Homo sapiens, UniProt Q00056 201-287, W262F), sequence (Q00056 201-287 W262F): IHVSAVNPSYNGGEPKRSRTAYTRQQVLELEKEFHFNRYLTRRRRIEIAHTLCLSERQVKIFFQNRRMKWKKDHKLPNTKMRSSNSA
HOXA2 (Homo sapiens, UniProt O43364 129-215, R185T), sequence (O43364 129-215 R185T): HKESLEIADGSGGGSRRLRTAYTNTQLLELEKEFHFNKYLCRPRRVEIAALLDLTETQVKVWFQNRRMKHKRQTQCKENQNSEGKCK
HOXC9 (Homo sapiens, UniProt P31274 178-260), sequence (P31274 178-260): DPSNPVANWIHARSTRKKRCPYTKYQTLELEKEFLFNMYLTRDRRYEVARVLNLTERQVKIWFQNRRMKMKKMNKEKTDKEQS
HOXA4 (Homo sapiens, UniProt Q00056 201-287, W262R), sequence (Q00056 201-287 W262R): as the sequence (Q00056 201-287 W262F) above, with F62R counted along it
HOXA4 (Homo sapiens, UniProt Q00056 201-287), sequence (Q00056 201-287): as the sequence (Q00056 201-287 W262F) above, with F62W counted along it
HOXC9 (Homo sapiens, UniProt P31274 178-260, K195R), sequence (P31274 178-260 K195R): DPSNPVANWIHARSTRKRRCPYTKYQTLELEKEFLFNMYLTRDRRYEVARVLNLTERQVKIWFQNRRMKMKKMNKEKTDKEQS
HOXC9 (Homo sapiens, UniProt P31274 178-260, R222W), sequence (P31274 178-260 R222W): as the sequence (P31274 178-260) above, with R45W counted along it
HOXA2 (Homo sapiens, UniProt O43364 129-215, R185K), sequence (O43364 129-215 R185K): as the sequence (O43364 129-215 R185T) above, with T57K counted along it
HOXA4 (Homo sapiens, UniProt Q00056 201-287, R217L), sequence (Q00056 201-287 R217L): as the sequence (Q00056 201-287 W262F) above, with R17L, F62W counted along it
HOXC9 (Homo sapiens, UniProt P31274 178-260, R193K), sequence (P31274 178-260 R193K): as the sequence (P31274 178-260) above, with R16K counted along it
ALX3 (Homo sapiens, UniProt O95076 139-225, L168Q), sequence (O95076 139-225 L168Q): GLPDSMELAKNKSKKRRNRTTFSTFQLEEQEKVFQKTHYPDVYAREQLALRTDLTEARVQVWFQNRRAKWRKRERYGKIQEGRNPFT
MSX2 (Homo sapiens, UniProt P35548 130-214), sequence (P35548 130-214): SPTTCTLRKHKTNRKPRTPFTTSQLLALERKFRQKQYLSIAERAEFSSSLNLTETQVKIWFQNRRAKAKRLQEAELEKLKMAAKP
HOXA7 (Homo sapiens, UniProt P31268 116-202, W177C), sequence (P31268 116-202 W177C): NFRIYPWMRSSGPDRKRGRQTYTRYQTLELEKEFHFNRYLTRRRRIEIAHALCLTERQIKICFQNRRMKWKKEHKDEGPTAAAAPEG
HOXD13 (Homo sapiens, UniProt P35453 263-343, T313A), sequence (P35453 263-343 T313A): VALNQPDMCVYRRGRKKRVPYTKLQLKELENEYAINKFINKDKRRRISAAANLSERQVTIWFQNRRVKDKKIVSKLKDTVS
ALX3 (Homo sapiens, UniProt O95076 139-225, N203S), sequence (O95076 139-225 N203S): as the sequence (O95076 139-225 L168Q) above, with Q30L, N65S counted along it
HESX1, sequence (Q9UBX0 95-180 R109Q): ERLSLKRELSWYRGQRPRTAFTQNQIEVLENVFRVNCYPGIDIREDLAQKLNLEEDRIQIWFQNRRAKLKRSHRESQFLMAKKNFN
ALX3 (Homo sapiens, UniProt O95076 139-225, L168V), sequence (O95076 139-225 L168V): as the sequence (O95076 139-225 L168Q) above, with Q30V counted along it
HOXD13 (Homo sapiens, UniProt P35453 263-343, T313R), sequence (P35453 263-343 T313R): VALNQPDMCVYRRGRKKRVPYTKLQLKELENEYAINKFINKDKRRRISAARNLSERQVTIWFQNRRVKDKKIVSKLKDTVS
ALX3 (Homo sapiens, UniProt O95076 139-225), sequence (O95076 139-225): as the sequence (O95076 139-225 L168Q) above, with Q30L counted along it
MSX2 (Homo sapiens, UniProt P35548 130-214, R199I), sequence (P35548 130-214 R199I): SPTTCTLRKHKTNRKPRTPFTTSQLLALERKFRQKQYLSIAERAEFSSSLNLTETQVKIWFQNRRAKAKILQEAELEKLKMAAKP
PRRX1 (Homo sapiens, UniProt P54821 80-166), sequence (P54821 80-166): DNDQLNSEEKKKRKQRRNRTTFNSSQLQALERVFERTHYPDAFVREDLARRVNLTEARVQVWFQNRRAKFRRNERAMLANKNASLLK
ALX4 (Homo sapiens, UniProt Q9H161 200-286, Q225E), sequence (Q9H161 200-286 Q225E): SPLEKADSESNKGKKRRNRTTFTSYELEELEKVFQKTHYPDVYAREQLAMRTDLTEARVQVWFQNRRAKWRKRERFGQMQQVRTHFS
HOXD13 (Homo sapiens, UniProt P35453 263-343), sequence (P35453 263-343): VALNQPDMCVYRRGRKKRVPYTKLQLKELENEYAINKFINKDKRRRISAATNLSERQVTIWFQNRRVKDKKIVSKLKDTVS
HOXA2 (Homo sapiens, UniProt O43364 129-215, Y150S), sequence (O43364 129-215 Y150S): as the sequence (O43364 129-215 R185T) above, with Y22S, T57R counted along it
ALX3 (Homo sapiens, UniProt O95076 139-225, N203Q), sequence (O95076 139-225 N203Q): as the sequence (O95076 139-225 L168Q) above, with Q30L, N65Q counted along it
VAX1 (Homo sapiens, UniProt Q5SQQ9 86-172, K157R), sequence (Q5SQQ9 86-172 K157R): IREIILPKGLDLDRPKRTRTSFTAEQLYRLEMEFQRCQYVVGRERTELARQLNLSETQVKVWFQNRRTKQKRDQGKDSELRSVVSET
HOXA7 (Homo sapiens, UniProt P31268 116-202), sequence (P31268 116-202): as the sequence (P31268 116-202 W177C) above, with C62W counted along it
VAX1 (Homo sapiens, UniProt Q5SQQ9 86-172, T142I), sequence (Q5SQQ9 86-172 T142I): as the sequence (Q5SQQ9 86-172 K157R) above, with T57I, R72K counted along it
HOXA2 (Homo sapiens, UniProt O43364 129-215), sequence (O43364 129-215): as the sequence (O43364 129-215 R185T) above, with T57R counted along it
PRRX1 (Homo sapiens, UniProt P54821 80-166, F113S), sequence (P54821 80-166 F113S): as the sequence (P54821 80-166) above, with F34S counted along it
ALX4 (Homo sapiens, UniProt Q9H161 200-286), sequence (Q9H161 200-286): as the sequence (Q9H161 200-286 Q225E) above, with E26Q counted along it
MSX2 (Homo sapiens, UniProt P35548 130-214, F161Y), sequence (P35548 130-214 F161Y): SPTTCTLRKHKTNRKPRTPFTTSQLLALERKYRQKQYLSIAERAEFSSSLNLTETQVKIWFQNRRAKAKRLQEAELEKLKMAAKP
VAX1 (Homo sapiens, UniProt Q5SQQ9 86-172), sequence (Q5SQQ9 86-172): as the sequence (Q5SQQ9 86-172 K157R) above, with R72K counted along it

For the sequence TTAATGAA, the binding signal with HOXB4 [1] was 13 upbm affinity estimate (log intensity, higher = more binding, comparable within an allelic series); with HOXA4 [2], 10.7 upbm affinity estimate (log intensity, higher = more binding, comparable within an allelic series); with HOXA2 [3], 12 upbm affinity estimate (log intensity, higher = more binding, comparable within an allelic series); in the experiment with HOXA4 [4], 12.2 upbm affinity estimate (log intensity, higher = more binding, comparable within an allelic series); with HOXB4 [5], 13.7 upbm affinity estimate (log intensity, higher = more binding, comparable within an allelic series); with ALX1 [6] it was 11 upbm affinity estimate (log intensity, higher = more binding, comparable within an allelic series). The binding signal was 12.9 upbm affinity estimate (log intensity, higher = more binding, comparable within an allelic series) with HOXA2 [7]; 10.7 upbm affinity estimate (log intensity, higher = more binding, comparable within an allelic series) with ALX1 [8]; 13.8 upbm affinity estimate (log intensity, higher = more binding, comparable within an allelic series) with HOXA4 [9]; 12.7 upbm affinity estimate (log intensity, higher = more binding, comparable within an allelic series) with VAX1 [10]; 12.4 upbm affinity estimate (log intensity, higher = more binding, comparable within an allelic series) with VAX1 [11]; 10.8 upbm affinity estimate (log intensity, higher = more binding, comparable within an allelic series) in the experiment with HOXA2 [12]. Further, the binding signal was 11.5 upbm affinity estimate (log intensity, higher = more binding, comparable within an allelic series) with ALX1 [13]; 11.8 upbm affinity estimate (log intensity, higher = more binding, comparable within an allelic series) with HOXA4 [14]; 12.1 upbm affinity estimate (log intensity, higher = more binding, comparable within an allelic series) in the experiment with HOXA2 [15]; 12.4 upbm affinity estimate (log intensity, higher = more binding, comparable within an allelic series) with VAX1 [16].

For GTGGGGGA, the binding signal with HOXB4 [1] was 7.95 upbm affinity estimate (log intensity, higher = more binding, comparable within an allelic series); with HOXA7 [17], 8.47 upbm affinity estimate (log intensity, higher = more binding, comparable within an allelic series); with PAX4 [18] it was 9.34 upbm affinity estimate (log intensity, higher = more binding, comparable within an allelic series); in the experiment with PAX4 [19], 9.25 upbm affinity estimate (log intensity, higher = more binding, comparable within an allelic series); with HOXB6 [20], 9.05 upbm affinity estimate (log intensity, higher = more binding, comparable within an allelic series); with HOXB4 [5], 7.59 upbm affinity estimate (log intensity, higher = more binding, comparable within an allelic series). Also, the binding signal with ALX1 [6] was 6.51 upbm affinity estimate (log intensity, higher = more binding, comparable within an allelic series); with PAX4 [21], 9.37 upbm affinity estimate (log intensity, higher = more binding, comparable within an allelic series); with ALX1 [8] it was 6.24 upbm affinity estimate (log intensity, higher = more binding, comparable within an allelic series); in the experiment with PAX4 [22], 9.35 upbm affinity estimate (log intensity, higher = more binding, comparable within an allelic series); with PAX4 [23], 9.43 upbm affinity estimate (log intensity, higher = more binding, comparable within an allelic series); with PAX4 [24], 9.48 upbm affinity estimate (log intensity, higher = more binding, comparable within an allelic series). For the same sequence, the binding signal with HOXA7 [25] is 8.55 upbm affinity estimate (log intensity, higher = more binding, comparable within an allelic series); with ALX1 [13] it was 6.29 upbm affinity estimate (log intensity, higher = more binding, comparable within an allelic series); with HOXB6 [26] it was 9.14 upbm affinity estimate (log intensity, higher = more binding, comparable within an allelic series).

For the sequence CGGGGGTC, the binding signal is 7.85 upbm affinity estimate (log intensity, higher = more binding, comparable within an allelic series) in the experiment with HOXB4 [1]; 9.59 upbm affinity estimate (log intensity, higher = more binding, comparable within an allelic series) in the experiment with HOXC9 [27]; 8.98 upbm affinity estimate (log intensity, higher = more binding, comparable within an allelic series) with HOXB6 [20]; 7.45 upbm affinity estimate (log intensity, higher = more binding, comparable within an allelic series) with HOXB4 [5]; 9.26 upbm affinity estimate (log intensity, higher = more binding, comparable within an allelic series) in the experiment with NKX2-6; 9.65 upbm affinity estimate (log intensity, higher = more binding, comparable within an allelic series) with HOXC9 [28]. Further, the binding signal with HOXC9 [29] was 9.62 upbm affinity estimate (log intensity, higher = more binding, comparable within an allelic series); with HOXC9 [30], 9.59 upbm affinity estimate (log intensity, higher = more binding, comparable within an allelic series); with HOXB6 [26] it was 9.04 upbm affinity estimate (log intensity, higher = more binding, comparable within an allelic series).

For the sequence CGAGGCAC, the binding signal was 7.73 upbm affinity estimate (log intensity, higher = more binding, comparable within an allelic series) with HOXB4 [1]; 9.69 upbm affinity estimate (log intensity, higher = more binding, comparable within an allelic series) with HOXC9 [27]; 7.43 upbm affinity estimate (log intensity, higher = more binding, comparable within an allelic series) in the experiment with HOXB4 [5]; 9.79 upbm affinity estimate (log intensity, higher = more binding, comparable within an allelic series) in the experiment with HOXC9 [28]; 9.52 upbm affinity estimate (log intensity, higher = more binding, comparable within an allelic series) with MSX2 [31]; 9.57 upbm affinity estimate (log intensity, higher = more binding, comparable within an allelic series) with HOXD13 [32]. For the same sequence, the binding signal in the experiment with HOXC9 [29] is 9.72 upbm affinity estimate (log intensity, higher = more binding, comparable within an allelic series); with HOXD13 [33] it was 9.71 upbm affinity estimate (log intensity, higher = more binding, comparable within an allelic series); with MSX2 [34] it was 9.5 upbm affinity estimate (log intensity, higher = more binding, comparable within an allelic series); with HOXD13 [35], 9.78 upbm affinity estimate (log intensity, higher = more binding, comparable within an allelic series); with HOXC9 [30], 9.7 upbm affinity estimate (log intensity, higher = more binding, comparable within an allelic series); in the experiment with MSX2 [36], 9.56 upbm affinity estimate (log intensity, higher = more binding, comparable within an allelic series).

As to ATTAATCA, the binding signal with HOXB4 [1] is 13.2 upbm affinity estimate (log intensity, higher = more binding, comparable within an allelic series); with HOXA4 [2], 10.6 upbm affinity estimate (log intensity, higher = more binding, comparable within an allelic series); in the experiment with ALX4 [37], 13.7 upbm affinity estimate (log intensity, higher = more binding, comparable within an allelic series); with PAX4 [18], 11.6 upbm affinity estimate (log intensity, higher = more binding, comparable within an allelic series); with PRRX1 [38], 11.3 upbm affinity estimate (log intensity, higher = more binding, comparable within an allelic series); with HOXB6 [20] it was 9.98 upbm affinity estimate (log intensity, higher = more binding, comparable within an allelic series). In addition, the binding signal is 12.7 upbm affinity estimate (log intensity, higher = more binding, comparable within an allelic series) in the experiment with ALX4 [39]; 12.6 upbm affinity estimate (log intensity, higher = more binding, comparable within an allelic series) with HOXA2 [3]; 12.1 upbm affinity estimate (log intensity, higher = more binding, comparable within an allelic series) in the experiment with HOXA4 [4]; 13.9 upbm affinity estimate (log intensity, higher = more binding, comparable within an allelic series) with HOXB4 [5]; 11.5 upbm affinity estimate (log intensity, higher = more binding, comparable within an allelic series) in the experiment with ALX1 [6]; 8.54 upbm affinity estimate (log intensity, higher = more binding, comparable within an allelic series) in the experiment with ALX3 [40]. Besides, the binding signal with HOXA2 [7] was 13.3 upbm affinity estimate (log intensity, higher = more binding, comparable within an allelic series); with ALX1 [8], 11.3 upbm affinity estimate (log intensity, higher = more binding, comparable within an allelic series); in the experiment with HOXA4 [9], 13.6 upbm affinity estimate (log intensity, higher = more binding, comparable within an allelic series); with ALX3 [41], 12.3 upbm affinity estimate (log intensity, higher = more binding, comparable within an allelic series); in the experiment with PAX4 [23], 11 upbm affinity estimate (log intensity, higher = more binding, comparable within an allelic series); with HESX1 it was 8.96 upbm affinity estimate (log intensity, higher = more binding, comparable within an allelic series). Moreover, the binding signal was 10.2 upbm affinity estimate (log intensity, higher = more binding, comparable within an allelic series) with ALX3 [42]; 9.65 upbm affinity estimate (log intensity, higher = more binding, comparable within an allelic series) in the experiment with ALX3 [43]; 12 upbm affinity estimate (log intensity, higher = more binding, comparable within an allelic series) in the experiment with ALX1 [13]; 11.4 upbm affinity estimate (log intensity, higher = more binding, comparable within an allelic series) in the experiment with HOXA4 [14]; 8.61 upbm affinity estimate (log intensity, higher = more binding, comparable within an allelic series) in the experiment with ALX3 [44]; 13.3 upbm affinity estimate (log intensity, higher = more binding, comparable within an allelic series) with PRRX1 [45].
